High-throughput results: PubChem, Emory University Molecular Libraries Screening Center
14-3-3g Raf – modulators of 14-3-3 gamma protein binding, primary screen, biochemical, fluorescence polarization; 14-3-3 protein gamma (Homo sapiens), P61981; FP, 14-3-3gamma / TMR-pS259-Raf peptide binding; inhibition, % at 40 µM; 160,000 tested, 0.19% active; AID 422, 2006; in the data active means inhibition above about 30%
Target sequence (P61981 whole entry, looked up): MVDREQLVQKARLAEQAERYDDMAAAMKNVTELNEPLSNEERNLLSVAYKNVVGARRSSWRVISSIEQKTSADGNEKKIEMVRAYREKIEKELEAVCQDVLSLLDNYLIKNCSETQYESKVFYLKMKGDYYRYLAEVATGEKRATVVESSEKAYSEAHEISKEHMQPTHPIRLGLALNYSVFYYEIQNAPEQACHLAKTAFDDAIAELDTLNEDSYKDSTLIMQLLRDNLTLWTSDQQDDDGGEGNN
Numbers stand for hits; i = inactive; + = active, no number. Only a selection was taken, and hits are over-represented in it overall.

SMILES	14-3-3g Raf
CC(C)CC1CCCC(CC(C)C)N1CCO (stereo unspecified)	i
COc1cc2ccccc2cc1C(=O)Nc1ccccc1Oc1ccccc1	i
COc1ccc(-c2oc(NC(=O)C(F)(F)F)c(C#N)c2-c2ccc(OC)cc2)cc1	i
CCCOc1ccc(/C(O)=C2/C(=O)C(=O)N(CCN(C)C)C2c2ccc(O)c(OC)c2)cc1 (stereo unspecified)	i
Clc1ccc(CSc2nnc3c(n2)OC(c2ccncc2)Nc2ccccc2-3)cc1 (stereo unspecified)	i
CCOC(=O)CN=C1CC(C)(C)CC2=C1Sc1ncnc(OC)c1N2	81.1
CN(C)c1ccc(C2C=C(c3ccccc3)Nc3ncnn32)cc1 (stereo unspecified)	i
Cc1c(Cl)cccc1NC(=O)C1(C)CC2c3ccccc3C1c1ccccc12 (stereo unspecified)	i
CCOc1ccccc1C1C(C(=O)Nc2ccc(OC)cc2)=C(C)Nc2nc(CCCO)nn21 (stereo unspecified)	i
CN(c1ccc(Br)cc1)S(=O)(=O)c1ccc2[nH]cc(C(=O)NCc3ccccn3)c(=O)c2c1	147.3
COc1ccc(N(C(=O)c2cccc(C)c2)S(=O)(=O)c2ccc(Cl)cc2)cc1	i
COc1cccc2c3c(c(C)nc12)CC(C)S3 (stereo unspecified)	i
O=C(Nc1ccccc1)c1cc2ccccc2c(C=Nc2ccc(Cl)cc2)c1O	i
Cc1c(C(=O)NCc2ccco2)oc2ccc(S(=O)(=O)N3CCOCC3)cc12	i
Cc1nc(Cl)c(C(=O)O)c(C)c1[N+](=O)[O-]	i
Cc1ccc(S(=O)(=O)Nc2cc(C(=O)NCCc3ccccc3)ccc2N2CCCC2)cc1	i
COc1ccc(C(=O)CSc2nccn2C)cc1OC	i
Oc1ccc2ccccc2c1C=Nc1cccc2ccccc12	i
O=C(NCc1ccccn1)c1cc(Nc2cccc(C(F)(F)F)c2)nc2ccccc12	152.4
CSC1=NC(=Cc2ccc(N(C)C)cc2)C(=O)S1	125.4
O=C1CCCc2c1cc(C(=O)NCCO)c(=O)n2-c1ccc(Cl)cc1	i
CCCCOC(=O)c1cccc(NC(=O)C(F)(F)F)c1	i
Cc1cc(C)cc(-n2ccnc2SCC(=O)Nc2c(C)cc(C)cc2C)c1	i
Cc1c(C(=O)NCc2ccccn2)oc2ccc(S(=O)(=O)N3CCC(C)CC3)cc12	63
COc1ccc(C(c2sc3nc(C)nn3c2O)N2CCN(CCO)CC2)cc1OC (stereo unspecified)	i
SMILES	14-3-3g Raf
O=C(CSCc1cnn(-c2ccccc2)c1-n1cccc1)NCc1cccs1	i
Cc1cccc(C(=O)Nc2cccc(NC(=O)c3ccc(F)cc3)c2)c1	i
CC1CC(C(F)(F)F)n2ncnc2N1 (stereo unspecified)	i
CCc1ccc(NC(=O)c2oc(=O)c3ccccc3c2-c2ccc(C)cc2)cc1	i
CCOC(=O)c1ccc(NC(=O)c2oc(=O)c3ccccc3c2-c2ccc(C)cc2)cc1	i
CN(C)c1ccc(C2SCC3C(=O)N(c4cccc(C(F)(F)F)c4)C(=S)N32)cc1 (stereo unspecified)	i
COc1ccc(-c2noc(CSc3nc4ccccc4c(=O)n3-c3ccccc3)n2)cc1	i
CCCCNc1ncc2cc3ccccc3nc2c1C#N	90.0
CCOC(=O)Cc1c(C)nc2c(C#N)cnn2c1C	i
CC(=O)Oc1ccc2c(c1)C(C)=CC(C)(C)N2	i
CCn1c2ccccc2c2nnc(SCC(=O)Nc3ccccc3OC)nc21	i
C=CCC1C=CCC(CC=C)N1C(=O)C(F)(F)F (stereo unspecified)	i
Cc1c(C(=O)NCc2cccs2)oc2ccc(S(=O)(=O)N3CCOCC3)cc12	i
C=CCSc1nnc2c(n1)OC(c1ccc(C)cc1)Nc1ccccc1-2 (stereo unspecified)	33
COc1ccc(S(=O)(=O)NCCC(=O)NCc2cccnc2)cc1	56
CCN(C(=O)c1c(OC)cccc1OC)c1nnc(-c2cccnc2)s1	i
Cc1cc(C)cc(-n2ccnc2SCC(=O)NC2CCCC2)c1	30.7
CCCCCNC(=O)c1ccc2c(c1)ncn2-c1cc(C)cc(C)c1	i
C=CCSc1nnc2c(n1)OC(c1ccc(OC)c(OC)c1)Nc1ccccc1-2 (stereo unspecified)	i
c1ccc(-c2nnc(-c3ccccc3)o2)cc1	i
Cc1ccc(C2=CC(c3ccc(C)cc3)n3nnnc3N2)cc1 (stereo unspecified)	i
CCN1CCN(CCCNC(=O)c2cc3cc4ccc(C)cc4nc3o2)CC1	i
Cc1ccccc1C(=O)Nc1ccccc1C(=O)Nc1ccccc1	35.1
Cc1csc(NC(=O)CCN2C(=O)c3ccccc3S2(=O)=O)n1	i
Clc1ccccc1C1C=C(c2cccs2)Nc2nnnn21 (stereo unspecified)	i
SMILES	14-3-3g Raf
Cn1nnnc1SCC(=O)N1CCN(c2cccc(Cl)c2)CC1	i
COC(=O)C(NC(=O)c1ccc(OC)cc1)(Nc1ccc(Br)cn1)C(F)(F)F (stereo unspecified)	i
O=C(c1cc(-c2ccc(Cl)cc2)nc2ccc(Br)cc12)N1CCN(C(=O)C2CCCO2)CC1 (stereo unspecified)	i
Cc1cc2c(c(=O)n1Cc1ccco1)C(c1cccnc1)C(C#N)=C(N)O2 (stereo unspecified)	i
CCOC(=O)CSc1ccc(C(=O)N2CCCCC2)cc1[N+](=O)[O-]	i
CCOc1ccc(N=Cc2c(O)c(C(=O)Nc3ccccc3OC)cc3ccccc23)cc1	59
COc1ccc(/C(O)=C2/C(=O)C(=O)N(CCN3CCOCC3)C2c2ccc(C)cc2)cc1 (stereo unspecified)	i
CC(=O)Nc1ccc(N=Cc2nc(-c3ccc(C)cc3)oc2O)cc1	i
Cc1ccc(C2C=C(c3cccs3)Nc3nnnn32)cc1 (stereo unspecified)	37.3
CCCC(=O)N1CC2(CCC)CN(C(=O)CCC)CC(CCC)(C1)C2=O	i
CCOc1ccc(NC(=O)c2cc(-c3cccs3)nc3ccccc23)cc1	i
NC(=O)CN1CCOCCOCCN(CC(N)=O)CCOCC1	i
O=C1c2ccccc2C(=O)c2c(I)cccc21	i
CSc1sc(C)cc1C1C(C(=O)Nc2ccc(F)cc2)=C(C)NC2=C1C(=O)CCC2 (stereo unspecified)	i
Cc1cccc(NC(=O)CN(C)S(=O)(=O)c2ccccc2)n1	i
CCOC(=O)c1ccc(NC(=O)c2cc(S(=O)(=O)N3CCOCC3)ccc2Cl)cc1	i
CCOc1ccccc1C(=O)Nc1cc(OC)ccc1OC	i
CCC(C)NC(=O)C1CC(=O)N(C2CCCCC2)C1 (stereo unspecified)	i
Cc1ccccc1-c1nc2cc(NC(=O)COc3ccc(C(C)(C)C)cc3)ccc2o1	i
COc1ccc(C2CC(c3cc(OC)ccc3OC)n3nnnc3N2)cc1 (stereo unspecified)	i
COc1ccc2cc3cc(C(=O)N(C)Cc4ccccc4)sc3nc2c1	i
CCN1C2=C(C(=O)CC(C)(C)C2)C(c2ccc(O)cc2)C2=C1CC(C)(C)CC2=O	102
O=C(O)c1cccc(NC2=C(N3CCCC3)C(=O)c3ccccc3C2=O)c1	i
Cc1ccc(CSc2nnc3c(n2)OC(c2cccc(C)n2)Nc2ccccc2-3)cc1 (stereo unspecified)	31.9
O=C(NCCN1CCOCC1)c1nn2c(c1Cl)NC(c1cccs1)CC2C(F)(F)F (stereo unspecified)	i
SMILES	14-3-3g Raf
Cc1ccc2occ(C(c3nnnn3Cc3ccccc3)N3CCOCC3)c(=O)c2c1 (stereo unspecified)	i
Nc1nc(N)nc(-c2ccccc2)n1	i
O=C(O)c1cc(-c2ccc(F)cc2)nc2ccccc12	i
Cc1nc2nc(Cc3ccccc3)[nH]n2c(=O)c1Cc1ccccc1	50.1
Cc1c(N=Cc2cccc(OCc3ccccc3)c2)c(=O)n(-c2ccccc2)n1C	i
Cc1oc(NC(=O)C(F)(F)F)c(C#N)c1C	33.0
